Test [1] in a line: IUF_NPC2c_oligodendrocyte_migration_120hr: Leibniz Research Institute for Environmental Medicine (IUF) 120-hour Neural Progenitor Cell Migration Assay for Oligodendrocyte Migration (NPC2c) (AID 2284297).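 Note: O4-positive oligodendrocyte migration distance divided by radial glia migration distance.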 The method, boiled down:
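Exposure runs 5 days from differentiation onset at 37C, seven concentrations plus solvent control, DMSO at most 0.1%, applied to primary hNPC spheres on laminin. After fixation, O4 immunostaining gives oligodendrocyte distance from the sphere core, relative to radial glia migration.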

Test [2] in a line: IUF_NPC2a_radial_glia_migration_120hr: Leibniz Research Institute for Environmental Medicine (IUF) 120-hour Neural Progenitor Cell Migration Assay for Radial Glia Migration (NPC2a) (AID 2284298). In short, it runs like this:
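Migration distance in um, sphere core edge to migration-area edge, derived by nuclei-density algorithm from Hoechst images after 120 h compound exposure. Primary hNPC spheres differentiated on poly-D-lysine/laminin in N2 medium, 37C; medium half-replaced day 3.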

Test [3] in a line: IUF_NPC2a_radial_glia_migration_72hr: Leibniz Research Institute for Environmental Medicine (IUF) 72-hour Neural Progenitor Cell Migration Assay for Radial Glia Migration (NPC2a) (AID 2284299). In short, it runs like this:
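Human fetal neural progenitor spheres (0.3 mm) plated on poly-D-lysine/laminin in N2 differentiation medium and exposed from day 0 at 7 concentrations; radial glia migration distance from sphere edge measured at 72 h on brightfield images, mean of four directions, vs DMSO.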

Test [4] in a line: IUF_NPC2b_neuronal_migration_120hr: Leibniz Research Institute for Environmental Medicine (IUF) 120-hour Neural Progenitor Cell Migration Assay for Neuron Migration (NPC2b) (AID 2284300). In short, it runs like this:
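TUBB3-positive neurons are imaged after 120 h of differentiation, and their mean distance from the sphere edge is normalised to radial glia migration. Single 0.3 mm fetal hNPC spheres on poly-D-lysine/laminin received 7 compound concentrations, ≤0.1% DMSO, refreshed at day 3.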

A short description of test [5]: IUF_NPC3_neuronal_differentiation_120hr: Leibniz Research Institute for Environmental Medicine (IUF) 120-hour Neuronal Differentiation Assay (NPC3) (AID 2284301). In short, it runs like this: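 Primary human fetal neural progenitor spheres (GW 16-19, 0.3 mm) plated on poly-D-lysine/laminin in N2 medium, exposed from day 0 for 120 h with half-medium refresh at day 3. TUBB3+ cells as percent of Hoechst nuclei in migration area; DMSO baseline.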

Test [6] in a line: IUF_NPC4_neurite_length_120hr: Leibniz Research Institute for Environmental Medicine (IUF) 120-hour Neuronal Morphology Assay for Neurite Length (NPC4) (AID 2284302). The method, boiled down: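 Human fetal cortex (GW 16-19) neural progenitor spheres, 0.3 mm, were plated on poly-D-lysine/laminin in N2 differentiation medium and exposed from day 0 for 120 h, half-feeding at day 3. Mean TUBB3+ neurite length (µm) came from skeletonized images, relative to DMSO.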

Test [7] can be described thus: IUF_NPC5_oligodendrocyte_differentiation_120hr: Leibniz Research Institute for Environmental Medicine (IUF) 120-hour Oligodendrocyte Differentiation Assay (NPC5) (AID 2284304; active = hit-call score of the fitted dose curve at least 0.9, where 1 is the maximum;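 note: primary human fetal neural progenitor spheres plated to migrate and differentiate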). In short, it runs like this: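 Oligodendrocyte differentiation scored as O4-positive cells, found by CNN image analysis, as percent of Hoechst-stained nuclei in the migration area. Scoring followed 5 days of exposure of plated hNPC neurospheres differentiating in DMEM/F12 N2 medium at 37C, with compound refreshed at day 3.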

The nature of test [8]: IUF_NPC4_neurite_area_120hr: Leibniz Research Institute for Environmental Medicine (IUF) 120-hour Neuronal Morphology Assay for Neurite Area (NPC4) (AID 2284305; active = hit-call score of the fitted dose curve at least 0.9, where 1 is the maximum). The method, boiled down:
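Human fetal cortex-derived neural progenitor spheres (0.3 mm, GW 16-19) plated on poly-D-lysine/laminin in N2 differentiation medium and exposed from day 0 for 120 h across 7 concentrations plus solvent control. Neurite area is mean pixel area per TUBB3-positive neuron via skeletonization, analysed relative to DMSO.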

Test [9] in a line: IUF_NPC2-5_cytotoxicity_72hr: Cytotoxicity Assessment at 72 hours in the Leibniz Research Institute for Environmental Medicine (IUF) Neural Progenitor Cell Migration and Differentiation Assay for Cytotoxicity (NPC2-5) (AID 2284306; active = hit-call score of the fitted dose curve at least 0.9, where 1 is the maximum;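 note: LDH release into supernatant measured by resorufin fluorescence marking membrane damage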). The method, boiled down:
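Human fetal (GW 16-19) neural progenitor spheres, 0.3 mm, plated on poly-D-lysine/laminin in N2 differentiation medium and exposed from day 0 to 7 concentrations plus solvent control (DMSO ≤0.1%). LDH-dependent resazurin-to-resorufin fluorescence in supernatant at 72 h.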

Test [10] can be described thus: IUF_NPC2-5_cytotoxicity_120hr: Cytotoxicity Assessment at 120 hours in the Leibniz Research Institute for Environmental Medicine (IUF) Neural Progenitor Cell Migration and Differentiation Assay (NPC2-5) (AID 2284307; active = hit-call score of the fitted dose curve at least 0.9, where 1 is the maximum). In short, it runs like this: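 Membrane-integrity loss measured as LDH activity in medium supernatant via resazurin-to-resorufin fluorescence after 120 h exposure. hNPC spheres from GW 16-19 fetal cortex differentiated on poly-D-lysine/laminin, 37C, medium half-refreshed day 3; seven concentrations, DMSO max 0.1%.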

A short description of test [11]: IUF_NPC2-5_cell_number_120hr: Cell Number Assessment at 120 hours in the Leibniz Research Institute for Environmental Medicine (IUF) Neural Progenitor Cell Migration and Differentiation Assay (NPC2-5) (AID 2284308).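 Note: count of Hoechst-stained nuclei in migration zone around plated human neural progenitor spheres.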 The method, boiled down:
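Counting of all Hoechst-stained nuclei in the migration area at 120 h, versus DMSO control. Primary hNPC spheres differentiated on poly-D-lysine/laminin in N2 medium at 37C, dosed from day 0 (7 concentrations, DMSO ≤0.1%), half-refed day 3.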

Test [12] can be described thus: BSK_IMphg_SRB: Viability Assessment in the BioMAP Diversity Plus: IMphg Assay (AID 2284292).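 Note: measured one day after compound addition.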 Conditions: primary human endothelial cells with macrophages. In short, it runs like this:
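Human venular endothelial cells with macrophages, 24 h after chemical dosing; total protein by 0.1% SRB staining after 10% TCA fixation, read at 560 nm. Positive-direction fitting versus DMSO baseline.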

Read-out in test [13]: Macrophage colony-stimulating factor (MCSF), CSF1 (gene 1435)
As to the kind of experiment: BSK_IMphg_MCSF: BioMAP Diversity Plus: IMphg Assay for Macrophage colony-stimulating factor (MCSF) Biomarker Activity (AID 2284293). As to conditions: primary human endothelial cells with macrophages. The method, boiled down: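 Co-culture of human venular endothelial cells and macrophages, 24 hours of chemical exposure. M-CSF quantified by ELISA, with parallel SRB total-protein staining for cytotoxicity; activity fitted relative to DMSO.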

Read-out in test [14]: Interleukin-10 (IL10), IL10 (gene 3586)
Kind of test: BSK_IMphg_IL10: BioMAP Diversity Plus: IMphg Assay for Interleukin-10 (IL10) Biomarker Activity (AID 2284294). Conditions: primary human endothelial cells with macrophages. The method, boiled down:
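Human venular endothelial cells cocultured with macrophages, dosed 24 h; IL-10 measured by ELISA, activity relative to DMSO. Cytotoxicity assessed in parallel cultures by sulforhodamine B total-protein staining.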

Test [15] can be described thus: BSK_IMphg_SRB.Mphg: Macrophage Viability Assessment in the BioMAP Diversity Plus: IMphg Assay (AID 2284295). As to conditions: primary human endothelial cells with macrophages. In short, it runs like this: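 Venular endothelial cells co-cultured with macrophages, read 24 h after dosing. Total protein measured by 0.1% SRB staining after 10% TCA fixation, absorbance at 560 nm. Fitted in positive direction against DMSO baseline.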

Read-out in test [16]: Thrombomodulin, THBD (gene 7056)
As to the kind of experiment: BSK_LPS_Thrombomodulin: BioMAP Diversity Plus: LPS Assay for Thrombomodulin Biomarker Activity (AID 2284296). As to conditions: primary human HUVEC with PBMC. The method, boiled down:
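Human umbilical vein endothelial cells co-cultured with PBMC and stimulated with LPS; cell-surface thrombomodulin measured by ELISA 24 hours after compound. Gain or loss versus DMSO; cytotoxicity checked by SRB staining in parallel cultures.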

Read-out in another test: CD69, CD69 (gene 969)
Kind of test: BSK_LPS_CD69: BioMAP Diversity Plus: LPS Assay for CD69 Biomarker Activity (AID 2284303). Conditions: primary human HUVEC with PBMC. In short, it runs like this:
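Human umbilical vein endothelial cells co-cultured with PBMC under LPS stimulation, chemical exposure 24 h; cell-surface CD69 measured by ELISA and fitted in the positive direction versus DMSO.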

The nature of test [17]: VALA_TUBHUV_Agonist_CellCount: Viability Assessment in the VALA Sciences human Umbilical Vein Endothelial Tubule Formation (TUBHUV) Agonism Assay (AID 2284309; active = hit-call score of the fitted dose curve at least 0.9, where 1 is the maximum). The method, boiled down:
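HUVEC co-cultured 1:3 with HDF for 3 days in 10 ng/ml VEGF, then compounds added in VEGF medium for a further 3 days (72 h). Nuclear-stain/CD31 imaging cell count. Positive-direction fit versus 0.1% DMSO vehicle.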

Test [18] in a line: VALA_TUBIPS_Agonist_TubuleLength: VALA Sciences human iPS-derived Endothelial Tubule Formation (TUBIPS) Agonism Assay (AID 2284311; active = hit-call score of the fitted dose curve at least 0.9, where 1 is the maximum). In short, it runs like this: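 Human iPS-derived endothelial cells were exposed to compound for 72 h. Tubule formation was imaged by high-content fluorescence and scored as gain of signal relative to DMSO vehicle (agonist mode).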
Test [19] is described as follows: VALA_TUBHUV_Antagonist_CellCount: Viability Assessment in the VALA Sciences human Umbilical Vein Endothelial Tubule Formation (TUBHUV) Antagonism Assay (AID 2284310; active = hit-call score of the fitted dose curve at least 0.9, where 1 is the maximum). In short, it runs like this:
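HUVEC co-cultured with HDF (1:3) 3 days in 10 ng/ml VEGF, then 3 days with compounds in VEGF medium. Fixed, nuclear stain and CD31 immunofluorescence, imaged; cell counts fitted versus 0.1% DMSO, loss of signal read as lower viability.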

Where “and” joins values, the source holds several entries; their conditions need not be identical. Equal entries are not always repeated. Results filed as inconclusive are left out. Where a structure was tested more than once in an assay, its records may differ in their call. Calls of active or inactive are those of the source. Rule for the calls, unless noted: active = hit-call score of the fitted dose curve at least 0.9, where 1 is the maximum; inactive = score below 0.9.

On to `CN1CCC[C@H]1c1cccnc1`, for which the result in [1], in test [2], in [3], in test [4], in [5] and in test [6] was inactive. Also, the compound was classed as inactive in [7], in test [8], in test [9], in [10] and in test [11].
As a reminder, the AC50 is the concentration at which the activity in the assay is half-maximal. With `OCCC(F)(F)C(F)(F)C(F)(F)C(F)(F)C(F)(F)C(F)(F)C(F)(F)C(F)(F)F`, the AC50 in test [12] is 50.5 µM (active) and 49.1 µM (active); in [13] it was 30 µM (active); in test [14], 39 µM (active) and 32.8 µM (active); in test [15], 46.7 µM (active) and 47.4 µM (active); in test [16] it was 347 nM (active); with CD69, CD69 (gene 969) it was 30 µM (active) and 2.1 µM (active). The result in test [13] and in test [16] was inactive.
For the compound `FC(F)(I)C(F)(F)C(F)(F)C(F)(F)C(F)(F)C(F)(F)I`, the half-maximal activity concentration (AC50) in test [12] was 43.5 µM (active) [middle of 5 runs]; in [13] it was 44.4 µM (active) [middle of 5 runs]; in test [14] it was 33.9 µM (active) [middle of 5 runs]; in [15], 12.6 µM (active) [middle of 5 runs]; in test [16], 14.6 µM (active) and 23.5 µM (active); with CD69, CD69 (gene 969) it was 4.49 µM (active) and 40.5 µM (active) and 53.2 µM (active). The outcome is “inactive” in test [16] and “inactive” with CD69, CD69 (gene 969).
As to `OCCC(F)(F)C(F)(F)C(F)(F)C(F)(F)C(F)(F)C(F)(F)F`, the outcome was “inactive” in [12]; “inactive” in test [13]; “inactive” in test [14]; “inactive” in test [15]; “inactive” in [16]; “inactive” with CD69, CD69 (gene 969). Besides, in [15], the AC50 was 39.8 µM (active).
Take `CC1=C(/C=C/C(C)=C/C=C/C(C)=C/C(=O)O)C(C)(C)CCC1`: the compound was classed as inactive in test [1], in test [3], in test [4], in test [5], in test [6] and in test [7]. The compound was classed as inactive in test [8], in test [9], in [10] and in test [11]. Besides, the AC50 in [2] is 1.74 µM (active).
In the case of `CC#C[C@]1(O)CC[C@H]2[C@@H]3CCC4=CC(=O)CCC4=C3[C@@H](c3ccc(N(C)C)cc3)C[C@@]21C`, the outcome in [1], in test [2], in test [3], in test [4], in test [5] and in test [6] was inactive. Further, the compound was called inactive in test [7], in test [8], in test [9], in [10] and in test [11].
With `O=C(O)Cc1cc(I)c(Oc2cc(I)c(O)c(I)c2)c(I)c1`, the result in test [17] and in test [18] was inactive.
Take `NCC(F)(F)C(F)(F)C(F)(F)C(F)(F)C(F)(F)C(F)(F)C(F)(F)F`: the outcome in test [12] was “inactive”; in test [13] it was “inactive”; in test [14] it was “inactive”; in test [15] it was “inactive”; in [16] it was “inactive”; with CD69, CD69 (gene 969) it was “inactive”. The AC50 in [15] was 0.22 µM (active).
As for `C[C@@H]1C[C@H]2[C@@H]3CCC4=CC(=O)C=C[C@]4(C)[C@@]3(F)[C@@H](O)C[C@]2(C)[C@@]1(O)C(=O)COP(=O)(O)O`, the outcome in [12] is “inactive”; in test [13], “inactive”; in [15], “inactive”; in test [16], “inactive”; with CD69, CD69 (gene 969), “inactive”. The AC50 is 954 nM (active) and 1.38 µM (active) in [14]; 4.66 µM (active) in test [15].
For `CCCCCCCCCCCCc1ccccc1S(=O)(=O)O`, in [17], the AC50 was 1.98 µM (active). Further, in test [19], the result was inactive.
`C=C(C)C(=O)OCCC(F)(F)C(F)(F)C(F)(F)C(F)(F)C(F)(F)C(F)(F)F`: the outcome in test [12] is “inactive”; in [13], “inactive”; in test [14], “inactive”; in test [15], “inactive”; in [16] it was “inactive”; with CD69, CD69 (gene 969) it was “inactive”.
